These results are taken from PubChem BioAssay (NCI).

Several values for one entry are separate records, joined by “and”; a condition that tells them apart may be missing. Equal entries are not always repeated. This is part of a sample that, as a whole, favours compounds with a hit. Of some 83,000 tested, about 20% had one in any assay.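 Percent growth is the endpoint: 0 to 100 indicates growth inhibition (40 means 60% inhibition), 0 means no net growth, and negative values indicate cell death.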 Activity calls are given as the source filed them.

For the first experiment, the system named is HCT-15 colon. The experiment is described as follows: NCI-60 one-dose screen, 48 h (100 = growth as untreated, 0 = no growth, -100 = all killed). Particulars: 10 µM. The method, then: Growth inhibition of the HCT-15 human tumor cell line is measured as a screen for anti-cancer activity. Cells are grown in 96 well plates and exposed to the test compound for 48 hours. Compounds are tested at a single concentration, which is 10^-5 M for most compounds. The reported endpoint is percent growth (GI% or GIPRCNT), where numbers from 0 - 100% represent growth inhibition, and numbers from -100% - 0 represent cell death. For example, a value of 40 represents 60% growth inhibition. A value of 0 means no net growth occurred over the course of the experiment. A value of -40 indicates 40% of cells at the beginning of the experiment died by the end of the experiment. A value of -100 means all cells are dead at the end of the experiment.
NCI-60 Human Tumor Cell Lines Screen was performed using the standard one-dose NCI protocol, which is described in more detail at https://dtp.cancer.gov/discovery_development/nci-60/default.htm.
Compounds with GIPRCNT values below 10 were considered active. Activity score was based on GIPRCNT using the following formula: […]
Score is 0 for GIPRCNT values of 100 or above, 50 for GIPRCNT values of 0, and 100 for GIPRCNT values of -100.
Turning to `COc1ccc(-c2cscc2N)cc1`, the growth was 63.1% (inactive).

The same experiment, now with this note: 10 µM unless noted.
`Nc1ccc(SSc2ccc(N)cc2)cc1`: the growth is 88.6% (inactive). On to `COc1ccccc1/C=C\C(=O)c1ccccc1`, for which the growth was 70.2% (inactive). Still for that read-out and setting: the value for `O=C1C2=C(Nc3cc([N+](=O)[O-])ccc3N2)OC1c1c2ccccc2cc2ccccc12` (stereo not given) was 20.5% (inactive). On to `S=C(N/N=C/c1ccccn1)Nc1ccccn1`, for which the growth is 23.8% (inactive).

Consider `S=C(NCCNC(=S)[S][Sn]([c]1ccccc1)([c]1ccccc1)[c]1ccccc1)[S][Sn]([c]1ccccc1)([c]1ccccc1)[c]1ccccc1`, for which the growth is -73.8% (active). The same measure, in the same setting: under `CC(=O)Nc1cccc2cc(O)ccc12` stands 112% (inactive) and 107% (inactive) and 99.9% (inactive); under `OC(CNc1ccnc2cc(Cl)ccc12)CNc1ccnc2cc(Cl)ccc12`, 97% (inactive). Still for that read-out and setting: under `O=C(CC1(O)C(=O)Nc2c(Cl)ccc(Cl)c21)c1ccc(Cl)cc1Cl` (stereo not given) stands 101% (inactive); under `CN(C)c1ccc(C(=C2C=CC(=[N+](C)C)C=C2)c2ccc(N(C)C)cc2)cc1` (tested in a mixture with another compound), -74.7% (active); under `COC(=O)[C@@]12OC[C@]34[C@H]([C@@H](O)[C@@H]1O)[C@@]1(C)[C@H](O)C(=O)C=C(C)[C@@H]1C[C@H]3OC(=O)C(OC(C)=O)[C@@H]24` (stereo not given in full), -27.3% (active). The same measure, in the same setting: under `CC1OC2CC(=O)OC2C2=C1C(=O)c1c(O)cccc1C2=O` (stereo not given) stands -76.6% (active); under `CC1=CC(O)C2CC1C2(C)C` (stereo not given), 104% (inactive) and 112% (inactive). Consider `O=C(Nc1ccc(F)cc1)ON=C1CCCCC1`, for which the growth was 97% [100 µM] (inactive). On the same count and under the same terms, the value for `CNc1ccc2c(c1)c1ccccc1n2C` was 104% (inactive); that for `Cc1ccc(N=C=C(c2ccccc2)c2ccccc2)cc1` was 67.6% (inactive). For the compound `CN(C)C(=O)SC1=C(c2c(Cl)cccc2Cl)C(=O)c2ccccc21`, the growth is -22.4% (active). Same read-out and setting: the value for `COC(=O)c1nc(=S)[nH]c(C(=O)OC)c1C(=O)c1ccccn1` was 16.8% (inactive); that for `N#CSCc1ccc(Cl)c(CSC#N)c1` was 18% (inactive); that for `Nc1nc(N)c2nc(CNc3ccc(C(=O)NC(CCC(=O)O)C(=O)O)cc3)cnc2n1` (stereo not given) was 27% (inactive) and 26% (inactive).

As to `CC1SC(=S)N(c2ccc(Cl)cc2)C1=O` (stereo not given), the growth is 96.5% (inactive) and 84.1% (inactive). Same read-out and setting: the value for `Cn1c2c(c3ccccc31)CCN1C[C@@H]3CCCC[C@H]3C[C@@H]21` was 9.14% (active); that for `Oc1c(Cl)cc(Cl)c2cccnc12` was 44.6% (inactive) and 30.1% (inactive); that for `O=C1c2ccccc2C(=O)c2sc(Nc3cccc(Cl)c3)nc21` was -67.3% (active). Still for that read-out and setting: under `N#CC1C(=O)SC2c3ccccc3C(=O)c3ccccc3C12` (stereo not given) stands 111% (inactive); under `Cc1ccnc(NC(c2ccccc2)c2ccc3cccnc3c2O)c1` (stereo not given), 27.9% (inactive). On the same count and under the same terms, under `NC1=CC(=O)c2ccccc2C1=O` stands 61.5% (inactive); under `Cc1ccc2nc(-[n+]3cc4ccccc4cc3C)ccc2c1`, 104% (inactive); under `Cc1cc(C(C)(CC(C)C)c2ccc(O)c(C)c2)ccc1O`, 85.5% (inactive). Regarding `CC(C)(C)CC(C)(C)c1ccc(OCCSC(=N)N)cc1`, the growth was 1.48% (active).

Turning to `CNc1ccc(N)cc1`, the growth was 109% (inactive). Same read-out and setting: under `Cc1cc(N)c2ccccc2[n+]1CCCCCCCCCC[n+]1c(C)cc(N)c2ccccc21` stands 26.2% (inactive) and 42.4% (inactive). On the same count and under the same terms, the value for `Oc1c(Cl)c2ccccc2c2ccccc12` was 112% (inactive); that for `O=C(/C=C/c1cccc(Cl)c1)c1ccccc1` was 56.7% (inactive) and 62.8% (inactive); that for `Cc1cc2nc(CS)[nH]c2cc1C` was 101% (inactive). Still for that read-out and setting: the value for `N#CSCC(=O)c1ccc(Cl)cc1` was 18.1% (inactive); that for `CC(=O)ON=C1C=CC(=C(C#N)c2ccccc2)C=C1` was 8.51% (active); that for `N#Cc1ccc([N+](=O)[O-])o1` was 104% (inactive). In the case of `C=CCOc1ccc(N=NC(C#N)C#N)cc1`, the growth is 56.9% (inactive).

Still in this experiment, the particulars now being: 100 µM.
For the compound `COc1ccc(-c2cscc2N)cc1`, the growth was 63.9% (inactive).
